Changes are numbered by the printed parent chain.
Assays:
Experiment in all cases: PBM; 200 nM protein, PBS
Conditions in all cases: dsDNA, one strand shown
HOXA7 [1] = molecular target: HOXA7 (Homo sapiens, UniProt P31268 116-202)
PAX4 [2] = molecular target: T1, PAX4 (Homo sapiens, UniProt O43316 9-242, R200K)
T1 sequence: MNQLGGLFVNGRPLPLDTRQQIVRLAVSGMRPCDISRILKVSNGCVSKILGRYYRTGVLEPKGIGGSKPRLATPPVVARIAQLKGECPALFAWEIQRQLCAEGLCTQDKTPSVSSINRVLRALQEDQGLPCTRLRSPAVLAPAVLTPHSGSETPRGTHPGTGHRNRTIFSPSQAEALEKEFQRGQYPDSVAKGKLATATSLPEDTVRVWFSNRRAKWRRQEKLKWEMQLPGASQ

PAX4 [3] = molecular target: T2, PAX4 (Homo sapiens, UniProt O43316 9-242)
T2 sequence: T1 sequence with K192R

PAX4 [4] = molecular target: T3, PAX4 (Homo sapiens, UniProt O43316 9-242, R200Q)
T3 sequence: T1 sequence with K192Q

PAX4 [5] = molecular target: T4, PAX4 (Homo sapiens, UniProt O43316 9-242, F177V)
T4 sequence: T1 sequence with F169V, K192R

HOXA7 [6] = molecular target: HOXA7 (Homo sapiens, UniProt P31268 116-202, W177C)
HOXB6 [7] = molecular target: HOXB6 (Homo sapiens, UniProt P17509 132-218, K202E)
HOXA4 [8] = molecular target: HOXA4 (Homo sapiens, UniProt Q00056 201-287, R217L)
HOXC10 = HOXC10 (Homo sapiens, UniProt Q9NYD6 254-340, K271E)
MSX2 [9] = molecular target: MSX2 (Homo sapiens, UniProt P35548 130-214, F161Y)
HOXA4 [10] = molecular target: HOXA4 (Homo sapiens, UniProt Q00056 201-287, W262F)
HOXB6 [11] = molecular target: HOXB6 (Homo sapiens, UniProt P17509 132-218)
HOXD13 [12] = molecular target: HOXD13 (Homo sapiens, UniProt P35453 263-343, T313R)
HOXD13 [13] = molecular target: HOXD13 (Homo sapiens, UniProt P35453 263-343)
VAX1 [14] = molecular target: VAX1 (Homo sapiens, UniProt Q5SQQ9 86-172)
HOXD13 [15] = molecular target: HOXD13 (Homo sapiens, UniProt P35453 263-343, T313A)
VAX1 [16] = molecular target: VAX1 (Homo sapiens, UniProt Q5SQQ9 86-172, T142I)
VAX1 [17] = molecular target: VAX1 (Homo sapiens, UniProt Q5SQQ9 86-172, K157R)
ALX1 [18] = molecular target: ALX1 (Homo sapiens, UniProt Q15699 118-204, L144V)
ALX1 [19] = molecular target: ALX1 (Homo sapiens, UniProt Q15699 118-204, L144R)
ALX1 [20] = molecular target: ALX1 (Homo sapiens, UniProt Q15699 118-204)
PAX4 [21] = molecular target: T5, PAX4 (Homo sapiens, UniProt O43316 9-242, F177Y)
T5 sequence: T1 sequence with F169Y, K192R

PAX4 [22] = molecular target: T6, PAX4 (Homo sapiens, UniProt O43316 9-242, R227W)
T6 sequence: T1 sequence with K192R, R219W

HOXA2 [23] = molecular target: HOXA2 (Homo sapiens, UniProt O43364 129-215, R185T)
HOXA2 [24] = molecular target: HOXA2 (Homo sapiens, UniProt O43364 129-215, R185K)
HOXA2 [25] = molecular target: HOXA2 (Homo sapiens, UniProt O43364 129-215, Y150S)
HOXA2 [26] = molecular target: HOXA2 (Homo sapiens, UniProt O43364 129-215)
MSX2 [27] = molecular target: MSX2 (Homo sapiens, UniProt P35548 130-214, R199I)
MSX2 [28] = molecular target: MSX2 (Homo sapiens, UniProt P35548 130-214)
ALX4 [29] = molecular target: ALX4 (Homo sapiens, UniProt Q9H161 200-286)
ALX4 [30] = molecular target: ALX4 (Homo sapiens, UniProt Q9H161 200-286, Q225E)
Sequence of ALX4 (Homo sapiens, UniProt Q9H161 200-286, Q225E) (Q9H161 200-286 Q225E): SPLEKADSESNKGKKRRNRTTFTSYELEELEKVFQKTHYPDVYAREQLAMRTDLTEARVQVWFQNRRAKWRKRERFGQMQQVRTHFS

Sequence of HOXA7 (Homo sapiens, UniProt P31268 116-202) (P31268 116-202): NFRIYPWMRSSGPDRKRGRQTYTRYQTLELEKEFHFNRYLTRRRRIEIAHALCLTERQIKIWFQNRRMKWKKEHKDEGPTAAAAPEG
Sequence of VAX1 (Homo sapiens, UniProt Q5SQQ9 86-172) (Q5SQQ9 86-172): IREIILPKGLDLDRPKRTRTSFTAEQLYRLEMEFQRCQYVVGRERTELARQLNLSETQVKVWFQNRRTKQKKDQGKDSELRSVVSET
Sequence of VAX1 (Homo sapiens, UniProt Q5SQQ9 86-172, K157R) (Q5SQQ9 86-172 K157R): as the sequence (Q5SQQ9 86-172) above, with K72R counted along it
Sequence of VAX1 (Homo sapiens, UniProt Q5SQQ9 86-172, T142I) (Q5SQQ9 86-172 T142I): as the sequence (Q5SQQ9 86-172) above, with T57I counted along it
Sequence of HOXA7 (Homo sapiens, UniProt P31268 116-202, W177C) (P31268 116-202 W177C): as the sequence (P31268 116-202) above, with W62C counted along it
Sequence of MSX2 (Homo sapiens, UniProt P35548 130-214, F161Y) (P35548 130-214 F161Y): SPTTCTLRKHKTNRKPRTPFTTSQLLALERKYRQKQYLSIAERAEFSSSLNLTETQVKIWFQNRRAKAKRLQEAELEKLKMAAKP
Sequence of ALX1 (Homo sapiens, UniProt Q15699 118-204, L144R) (Q15699 118-204 L144R): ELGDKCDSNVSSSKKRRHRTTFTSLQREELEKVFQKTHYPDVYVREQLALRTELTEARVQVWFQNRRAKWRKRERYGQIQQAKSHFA
Sequence of ALX1 (Homo sapiens, UniProt Q15699 118-204, L144V) (Q15699 118-204 L144V): as the sequence (Q15699 118-204 L144R) above, with R27V counted along it
Sequence of ALX4 (Homo sapiens, UniProt Q9H161 200-286) (Q9H161 200-286): as the sequence (Q9H161 200-286 Q225E) above, with E26Q counted along it
Sequence of ALX1 (Homo sapiens, UniProt Q15699 118-204) (Q15699 118-204): as the sequence (Q15699 118-204 L144R) above, with R27L counted along it
Sequence of MSX2 (Homo sapiens, UniProt P35548 130-214) (P35548 130-214): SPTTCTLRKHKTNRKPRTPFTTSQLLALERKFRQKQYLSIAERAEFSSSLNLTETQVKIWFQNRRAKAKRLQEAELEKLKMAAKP
Sequence of HOXD13 (Homo sapiens, UniProt P35453 263-343) (P35453 263-343): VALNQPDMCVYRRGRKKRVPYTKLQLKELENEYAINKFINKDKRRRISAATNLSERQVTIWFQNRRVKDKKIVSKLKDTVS
Sequence of HOXB6 (Homo sapiens, UniProt P17509 132-218, K202E) (P17509 132-218 K202E): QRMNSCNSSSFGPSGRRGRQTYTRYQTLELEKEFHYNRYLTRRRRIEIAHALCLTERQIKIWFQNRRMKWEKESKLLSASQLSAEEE
Sequence of HOXA2 (Homo sapiens, UniProt O43364 129-215, R185T) (O43364 129-215 R185T): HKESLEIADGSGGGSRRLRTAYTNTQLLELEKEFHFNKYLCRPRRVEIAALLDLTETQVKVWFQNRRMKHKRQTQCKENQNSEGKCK
Sequence of HOXC10 (Q9NYD6 254-340 K271E): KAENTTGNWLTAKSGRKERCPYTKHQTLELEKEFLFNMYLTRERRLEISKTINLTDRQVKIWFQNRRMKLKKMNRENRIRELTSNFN
Sequence of HOXD13 (Homo sapiens, UniProt P35453 263-343, T313A) (P35453 263-343 T313A): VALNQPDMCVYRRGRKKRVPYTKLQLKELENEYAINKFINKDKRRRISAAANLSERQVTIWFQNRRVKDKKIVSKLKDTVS
Sequence of HOXA2 (Homo sapiens, UniProt O43364 129-215) (O43364 129-215): as the sequence (O43364 129-215 R185T) above, with T57R counted along it
Sequence of HOXA2 (Homo sapiens, UniProt O43364 129-215, R185K) (O43364 129-215 R185K): as the sequence (O43364 129-215 R185T) above, with T57K counted along it
Sequence of MSX2 (Homo sapiens, UniProt P35548 130-214, R199I) (P35548 130-214 R199I): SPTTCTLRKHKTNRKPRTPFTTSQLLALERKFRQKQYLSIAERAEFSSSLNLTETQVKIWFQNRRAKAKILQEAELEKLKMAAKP
Sequence of HOXA4 (Homo sapiens, UniProt Q00056 201-287, R217L) (Q00056 201-287 R217L): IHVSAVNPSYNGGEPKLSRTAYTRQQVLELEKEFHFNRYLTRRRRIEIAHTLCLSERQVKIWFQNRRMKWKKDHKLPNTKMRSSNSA
Sequence of HOXB6 (Homo sapiens, UniProt P17509 132-218) (P17509 132-218): as the sequence (P17509 132-218 K202E) above, with E71K counted along it
Sequence of HOXA2 (Homo sapiens, UniProt O43364 129-215, Y150S) (O43364 129-215 Y150S): as the sequence (O43364 129-215 R185T) above, with Y22S, T57R counted along it
Sequence of HOXD13 (Homo sapiens, UniProt P35453 263-343, T313R) (P35453 263-343 T313R): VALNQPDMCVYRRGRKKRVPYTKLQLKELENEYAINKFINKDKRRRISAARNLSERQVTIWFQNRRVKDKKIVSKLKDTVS
Sequence of HOXA4 (Homo sapiens, UniProt Q00056 201-287, W262F) (Q00056 201-287 W262F): as the sequence (Q00056 201-287 R217L) above, with L17R, W62F counted along it

GATTACAC
binding signal (HOXA7 [1]): 9.6 upbm affinity estimate (log intensity, higher = more binding, comparable within an allelic series) | binding signal (PAX4 [2]): 10.9 upbm affinity estimate (log intensity, higher = more binding, comparable within an allelic series) | binding signal (PAX4 [3]): 11.2 upbm affinity estimate (log intensity, higher = more binding, comparable within an allelic series) | binding signal (PAX4 [4]): 11 upbm affinity estimate (log intensity, higher = more binding, comparable within an allelic series) | binding signal (PAX4 [5]): 10.3 upbm affinity estimate (log intensity, higher = more binding, comparable within an allelic series) | binding signal (HOXA7 [6]): 8.73 upbm affinity estimate (log intensity, higher = more binding, comparable within an allelic series)

AATTACCT
binding signal (HOXA7 [1]): 11.3 upbm affinity estimate (log intensity, higher = more binding, comparable within an allelic series) | binding signal (HOXB6 [7]): 9.87 upbm affinity estimate (log intensity, higher = more binding, comparable within an allelic series) | binding signal (HOXA4 [8]): 12.1 upbm affinity estimate (log intensity, higher = more binding, comparable within an allelic series) | binding signal (HOXC10): 11.9 upbm affinity estimate (log intensity, higher = more binding, comparable within an allelic series) | binding signal (MSX2 [9]): 12.9 upbm affinity estimate (log intensity, higher = more binding, comparable within an allelic series) | binding signal (HOXA7 [6]): 8.74 upbm affinity estimate (log intensity, higher = more binding, comparable within an allelic series) | binding signal (HOXA4 [10]): 11.5 upbm affinity estimate (log intensity, higher = more binding, comparable within an allelic series) | binding signal (HOXB6 [11]): 11.8 upbm affinity estimate (log intensity, higher = more binding, comparable within an allelic series)

AGGGCGGC
binding signal (HOXA7 [1]): 8.44 upbm affinity estimate (log intensity, higher = more binding, comparable within an allelic series) | binding signal (HOXD13 [12]): 9.45 upbm affinity estimate (log intensity, higher = more binding, comparable within an allelic series) | binding signal (HOXD13 [13]): 9.52 upbm affinity estimate (log intensity, higher = more binding, comparable within an allelic series) | binding signal (VAX1 [14]): 7.1 upbm affinity estimate (log intensity, higher = more binding, comparable within an allelic series) | binding signal (HOXD13 [15]): 9.5 upbm affinity estimate (log intensity, higher = more binding, comparable within an allelic series) | binding signal (VAX1 [16]): 6.95 upbm affinity estimate (log intensity, higher = more binding, comparable within an allelic series) | binding signal (HOXA7 [6]): 8.27 upbm affinity estimate (log intensity, higher = more binding, comparable within an allelic series) | binding signal (VAX1 [17]): 6.98 upbm affinity estimate (log intensity, higher = more binding, comparable within an allelic series)

CTTCTAGA
binding signal (HOXA7 [1]): 8.36 upbm affinity estimate (log intensity, higher = more binding, comparable within an allelic series) | binding signal (HOXA7 [6]): 8.5 upbm affinity estimate (log intensity, higher = more binding, comparable within an allelic series)

GCTATAAC
binding signal (HOXA7 [1]): 9.4 upbm affinity estimate (log intensity, higher = more binding, comparable within an allelic series) | binding signal (ALX1 [18]): 8.22 upbm affinity estimate (log intensity, higher = more binding, comparable within an allelic series) | binding signal (ALX1 [19]): 8.11 upbm affinity estimate (log intensity, higher = more binding, comparable within an allelic series) | binding signal (HOXA7 [6]): 8.68 upbm affinity estimate (log intensity, higher = more binding, comparable within an allelic series) | binding signal (ALX1 [20]): 8.21 upbm affinity estimate (log intensity, higher = more binding, comparable within an allelic series)

AGGCAGGC
binding signal (HOXA7 [1]): 8.15 upbm affinity estimate (log intensity, higher = more binding, comparable within an allelic series) | binding signal (PAX4 [2]): 9.23 upbm affinity estimate (log intensity, higher = more binding, comparable within an allelic series) | binding signal (PAX4 [3]): 9.23 upbm affinity estimate (log intensity, higher = more binding, comparable within an allelic series) | binding signal (PAX4 [4]): 9.37 upbm affinity estimate (log intensity, higher = more binding, comparable within an allelic series) | binding signal (PAX4 [5]): 9.22 upbm affinity estimate (log intensity, higher = more binding, comparable within an allelic series) | binding signal (PAX4 [21]): 9.34 upbm affinity estimate (log intensity, higher = more binding, comparable within an allelic series) | binding signal (PAX4 [22]): 9.36 upbm affinity estimate (log intensity, higher = more binding, comparable within an allelic series) | binding signal (HOXA7 [6]): 8.3 upbm affinity estimate (log intensity, higher = more binding, comparable within an allelic series)

AATAACAT
binding signal (HOXA7 [1]): 10.1 upbm affinity estimate (log intensity, higher = more binding, comparable within an allelic series) | binding signal (HOXA2 [23]): 9.56 upbm affinity estimate (log intensity, higher = more binding, comparable within an allelic series) | binding signal (HOXA2 [24]): 11.6 upbm affinity estimate (log intensity, higher = more binding, comparable within an allelic series) | binding signal (HOXA2 [25]): 10.9 upbm affinity estimate (log intensity, higher = more binding, comparable within an allelic series) | binding signal (HOXA7 [6]): 8.98 upbm affinity estimate (log intensity, higher = more binding, comparable within an allelic series) | binding signal (HOXA2 [26]): 9.63 upbm affinity estimate (log intensity, higher = more binding, comparable within an allelic series)

CCTGGTCC
binding signal (HOXA7 [1]): 8.3 upbm affinity estimate (log intensity, higher = more binding, comparable within an allelic series) | binding signal (PAX4 [2]): 9.07 upbm affinity estimate (log intensity, higher = more binding, comparable within an allelic series) | binding signal (PAX4 [3]): 9.15 upbm affinity estimate (log intensity, higher = more binding, comparable within an allelic series) | binding signal (MSX2 [27]): 9.44 upbm affinity estimate (log intensity, higher = more binding, comparable within an allelic series) | binding signal (ALX1 [18]): 6.39 upbm affinity estimate (log intensity, higher = more binding, comparable within an allelic series) | binding signal (PAX4 [4]): 9.31 upbm affinity estimate (log intensity, higher = more binding, comparable within an allelic series) | binding signal (ALX1 [19]): 6.31 upbm affinity estimate (log intensity, higher = more binding, comparable within an allelic series) | binding signal (PAX4 [5]): 9.26 upbm affinity estimate (log intensity, higher = more binding, comparable within an allelic series) | binding signal (MSX2 [28]): 9.47 upbm affinity estimate (log intensity, higher = more binding, comparable within an allelic series) | binding signal (PAX4 [21]): 9.15 upbm affinity estimate (log intensity, higher = more binding, comparable within an allelic series) | binding signal (VAX1 [14]): 7.22 upbm affinity estimate (log intensity, higher = more binding, comparable within an allelic series) | binding signal (MSX2 [9]): 9.52 upbm affinity estimate (log intensity, higher = more binding, comparable within an allelic series) | binding signal (VAX1 [16]): 7.32 upbm affinity estimate (log intensity, higher = more binding, comparable within an allelic series) | binding signal (PAX4 [22]): 9.31 upbm affinity estimate (log intensity, higher = more binding, comparable within an allelic series) | binding signal (HOXA7 [6]): 8.35 upbm affinity estimate (log intensity, higher = more binding, comparable within an allelic series) | binding signal (ALX1 [20]): 6.34 upbm affinity estimate (log intensity, higher = more binding, comparable within an allelic series) | binding signal (VAX1 [17]): 7.26 upbm affinity estimate (log intensity, higher = more binding, comparable within an allelic series)

ACCCAGCC
binding signal (HOXA7 [1]): 8.44 upbm affinity estimate (log intensity, higher = more binding, comparable within an allelic series) | binding signal (ALX4 [29]): 8.13 upbm affinity estimate (log intensity, higher = more binding, comparable within an allelic series) | binding signal (ALX4 [30]): 8.18 upbm affinity estimate (log intensity, higher = more binding, comparable within an allelic series) | binding signal (VAX1 [14]): 7.07 upbm affinity estimate (log intensity, higher = more binding, comparable within an allelic series) | binding signal (VAX1 [16]): 7.26 upbm affinity estimate (log intensity, higher = more binding, comparable within an allelic series) | binding signal (HOXA7 [6]): 8.42 upbm affinity estimate (log intensity, higher = more binding, comparable within an allelic series) | binding signal (VAX1 [17]): 7 upbm affinity estimate (log intensity, higher = more binding, comparable within an allelic series)

GAATATAA
binding signal (HOXA7 [1]): 9.85 upbm affinity estimate (log intensity, higher = more binding, comparable within an allelic series) | binding signal (ALX4 [29]): 10.8 upbm affinity estimate (log intensity, higher = more binding, comparable within an allelic series) | binding signal (ALX4 [30]): 9.99 upbm affinity estimate (log intensity, higher = more binding, comparable within an allelic series) | binding signal (HOXA7 [6]): 8.92 upbm affinity estimate (log intensity, higher = more binding, comparable within an allelic series)

AAGGACTG
binding signal (HOXA7 [1]): 8.44 upbm affinity estimate (log intensity, higher = more binding, comparable within an allelic series) | binding signal (HOXA7 [6]): 8.4 upbm affinity estimate (log intensity, higher = more binding, comparable within an allelic series)
